Measurements from PubChem BioAssay (EPA / NIEHS).
Where “and” joins values, the source holds several entries; their conditions need not be identical. Equal entries are not always repeated. Calls of active or inactive are those of the source. How the source made its calls: active means hit-call score of the fitted dose curve at least 0.9, where 1 is the maximum; inactive means score below 0.9.

Read-out: UDP glucuronosyltransferase (UGT1A1), UGT1A1 (gene 54658)
Assay: LTEA_HepaRG_UGT1A1: Life Technologies and Expression Analysis (LTEA) Assay for UDP glucuronosyltransferase (UGT1A1) using HepaRG (AID 2283538)
Details: mRNA level, 48 h; actives raise or lower the signal
Protocol: LTEA_HepaRG is a cell based, multiplexed-readout assay that uses HepaRG, a human liver cell line, with measurements taken at 48 hours after chemical dosing on a 96-well plate.LTEA_HepaRG_UGT1A1 is one of 102 assay component(s) measured in the LTEA HepaRG cell culture assay. It is a marker of Steatosis/NR mediated metabolism.Data from the assay component LTEA_HepaRG_UGT1A1 was analyzed into 1 endpoint. This assay endpoint, LTEA_HepaRG_UGT1A1, was analyzed with bidirectional fitting relative to DMSO as the negative control and baseline of activity. Using a type of inducible reporter, measures of mRNA induction for gain or loss-of-signal activity can be used to understand regulation of transcription factor activity. To generalize the intended target to other relatable targets, this assay endpoint is annotated to the transferase intended target family, where the subfamily is glucuronosyltransferase.
A total of 1060 chemcials from the ToxCast library were tested in eight-point concentration-response experiments. Cell culture and cytotoxicity assays were conducted at Thermo Fisher Scientific's Custom Services facility (Madison, WI). A single lot of human HepaRG cells (Thermo Fisher Scientific, Frederick, MD) was used for the cell culture experiments. 96-well format collagen type I coated plates of human HepaRG cells were prepared using established methods. Briefly, cryopreserved HepaRG cells were thawed, plated at a density of approximately 100,000 cells/well in HepaRG Thaw, Plate, and General Purpose media (HPRG770, Thermo Fisher Scientific), and incubated for 48 hours. 0.5% DMSO was selected as vehicle control to balance the requisite need of DMSO in HepaRG cultures to maintain differentiation (for example, baseline metabolism, proportions of hepatocytes vs. cholangiocytes), while enabling further hepatic receptor pathway activation (for example, PXR and CAR) in response to chemical exposure. 48 hours after plating, the culture medium was replaced with HepaRG Serum-Free Incudtion Media. Cells were exposed to each test chemical in duplicate and maintained in CO2 incubators for another 48 hours. Chemical plates were thawed to room temperature and 200x concentrations of treatment groups were prepared. 8-point conentration-reponse curves were made with the highest exposure at 100 uM, followed by half-log dilutions, all in 0.5% DMSO. Each test plate contained variouse controls, induction positive controls (1mM phenobarbital), cytotoxicity positive controls ([…] aflatoxin B1), vehicle controls (0.5% DMSO), and total lysis controls (0.5% DMSO). Cell morphology images were taken using an Essen IncuCyte FLR automated microscope, with six 96-well plates imaged in about 24 minutes. Images were captured and exported and JPEG files. Spent culture media was transfered to black-well plates for the LDH assay, and remaining media was sorted at -80 C for later use. Cells were treated with RLT buffer and frozen until shipped for gene expression analysis. Total RNA was isolated from the cell suspension in 75 uL of Buffer RLT (Qiagen, Germantown, MD 20874) by Quintiles/Expression Analysis (Durham, NC) using a custom isolation procedure. Total RNA from each plate well was transferred to a preamplification plate. Fluidigm's 96.96 Dynamic ArrayTM (Fluidigm, Amsterdam, the Netherlands) technology was used for gene expression analyses by quantitative reverse transcription polymerase chain reaction (qRT-PCR, performed by Quintiles/Expression Analysis, Durham, NC)89. Standard TaqManTM Assays (Applied Biosystems/ThermoFisher Scientific, Foster City, CA) were used to assess the expression of 93 genes selected based on their selectivity and sensitivity to important hepatic receptors known to be modulated by environmental chemicals; importance in human hepatocyte functionality; and hepatotoxicity. […]

Compound	AC50	outcome
COc1cc(-c2ccc(N)c(OC)c2)ccc1N	25.4 µM (active) and 22.1 µM (active)	
O=C(O)C(F)(F)C(F)(F)C(F)(F)C(F)(F)C(F)(F)C(F)(F)C(F)(F)C(F)(F)C(F)(F)C(F)(F)F	31 µM (active)	
O=C1C2(Cl)C3(Cl)C4(Cl)C(Cl)(Cl)C5(Cl)C3(Cl)C1(Cl)C5(Cl)C24Cl (stereo unspecified)	15.8 µM (active)	
C=CC(=O)OCCCCCC(C)C		inactive
O=C(O)C(Cl)(Cl)Cl		inactive
Oc1cccc2cccnc12		inactive
O=c1[nH]c(=O)[nH]c(=O)[nH]1		inactive
CC(C)(C)CC(C)(C)c1ccc(O)cc1		inactive
C[C@]12CCC(=O)C[C@@H]1CC[C@@H]1[C@@H]2CC[C@]2(C)[C@@H](O)CC[C@@H]12		inactive
Cn1sc(Cl)cc1=O		inactive
Cc1ccccc1N		inactive
CC(C)(C)c1cc(O)ccc1O		inactive
CCC(C)(C)c1ccc(O)c(C(C)(C)CC)c1		inactive
CCC(=O)C(CC(C)N(C)C)(c1ccccc1)c1ccccc1 (stereo unspecified)		inactive
C[C@@H]1C[C@@H]([C@H](O)CC2CC(=O)NC(=O)C2)C(=O)[C@@H](C)C1	36.2 µM (active)	
O=C(O)C(F)(F)C(F)(F)C(F)(F)C(F)(F)C(F)(F)C(F)(F)F		inactive

Compound	AC50	outcome
CCCCCCCCc1ccc(O)cc1	70.1 µM (active)	
NC(=O)O		inactive
CCN1CCC2(CC1)COc1cc3c(cc12)N(C(=O)c1ccc(-c2ccc(-c4nnc(C)o4)cc2C)cc1)CC3		inactive
C=C(C)C(=O)[O][Sn]([CH2]CCC)([CH2]CCC)[CH2]CCC	9.35 µM (active)	
O=C(Nc1ccc2[nH]ccc2c1)c1cc2cc(F)ccc2n1Cc1cccc(F)c1	50 µM (active)	
ClCC(Cl)CCl		inactive
CC(C)(OO)c1ccccc1		inactive
CC(=O)[O][Hg][c]1ccccc1	32.5 µM (active)	
CCOP(=S)(OCC)SCSP(=S)(OCC)OCC	14.8 µM (active)	
CC(C)(c1ccccc1)c1ccc(O)c(C(C)(C)c2ccccc2)c1	12.2 µM (active)	
CCOP(=S)(OCC)Oc1nc(Cl)c(Cl)cc1Cl	50 µM (active)	
ClC1(Cl)C2(Cl)C3(Cl)C4(Cl)C(Cl)(Cl)C5(Cl)C3(Cl)C1(Cl)C5(Cl)C24Cl (stereo unspecified)		inactive
O=[N+]([O-])c1ccc(O)c([N+](=O)[O-])c1	13.2 µM (active)	
CC12CC1(C)C(=O)N(c1cc(Cl)cc(Cl)c1)C2=O (stereo unspecified)	10.5 µM (active)	
CN(C)N=O		inactive
